# Source: PubChem BioAssay (several laboratories)
# A selection: hits, their analogues and other compounds. The true share with any hit is near 5%.
# AHR activator: activators of human aryl hydrocarbon receptor; P35869; AHR-responsive luciferase reporter cells, luminescence; activation, % at 5 µM; hit rate 2.5% among 320,000; AID 2796; in the data active means activation above about 47%
# SENP6 block: blocks the human protease SENP6 | Recombinant SENP6 catalytic domain, aminoluciferin luminescence | hit rate 1.8% among 330,000 | Q9GZR1 | inhibition, % at 10 µM;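 active means inhibition above about 50% at the single tested dose, limit read from the data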
# SENP8 block-1: blocks the human protease SENP8. Q96LD8. purified SENP8, Z-RLRGG-aminoluciferin cleavage, luminescence. inhibition, % at 10 µM. hit rate 1.2% among 330,000; in the data active means inhibition above about 50%
# Target sequence (Q96LD8 whole entry, looked up): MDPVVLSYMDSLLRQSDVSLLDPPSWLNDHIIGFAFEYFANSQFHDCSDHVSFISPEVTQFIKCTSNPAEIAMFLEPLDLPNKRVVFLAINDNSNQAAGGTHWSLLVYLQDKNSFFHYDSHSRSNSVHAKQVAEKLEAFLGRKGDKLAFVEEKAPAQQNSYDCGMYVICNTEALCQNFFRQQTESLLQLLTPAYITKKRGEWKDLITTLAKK
# EBI2 block: EBI2 (human) antagonism | P32249 | EBI2 beta-arrestin recruitment, luminescence, 7a,25-OHC stimulated | inhibition, % at 5 µM | hit rate 0.81% among 360,000 | AID 651636; in the data active means inhibition above about 38%;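 further: enzyme fragment complementation signal reports receptor beta-arrestin coupling in cells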
# Target sequence (P32249 whole entry, looked up, the tested form may be a part): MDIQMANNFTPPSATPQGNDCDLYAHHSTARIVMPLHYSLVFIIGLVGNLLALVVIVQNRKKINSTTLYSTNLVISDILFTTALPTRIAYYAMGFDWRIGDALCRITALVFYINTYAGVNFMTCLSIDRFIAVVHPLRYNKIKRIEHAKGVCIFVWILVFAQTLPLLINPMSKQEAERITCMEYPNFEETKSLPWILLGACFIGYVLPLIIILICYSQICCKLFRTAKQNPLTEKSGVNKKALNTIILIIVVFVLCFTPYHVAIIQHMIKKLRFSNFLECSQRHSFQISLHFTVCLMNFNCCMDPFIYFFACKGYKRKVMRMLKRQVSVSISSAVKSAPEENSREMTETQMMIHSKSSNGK
# SENP7 block: blocks the human protease SENP7; Q9BQF6; AID 434973; hit rate 1.5% among 330,000; recombinant SENP7, Z-RLRGG-aminoluciferin luminescence, 40 min; inhibition, % at 5 µM;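 active means inhibition above about 50% at the single test dose, limit read from the data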
# SENP8 block-2: SENP8 (human) protease inhibition; hit rate 0.64% among 360,000; inhibition, % at 20 µM; Q96LD8; AID 602440; recombinant SENP8, Nedd8 substrate fluorescence; in the data active means inhibition mostly above about 40%, no sharp cut-off; inactive means mostly below about 27%
# SENP8 conf: human SENP8 inhibition, confirmed; Recombinant SENP8, Z-RLRGG-aminoluciferin luminescence, 60 min; inhibition, % at 12.5 µM; hit rate 40% among 6,200; AID 488912; shares compounds with SENP7 block;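 active means mean inhibition across replicates above about 50%, limit read from the data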
# SENP6 confirm: confirmation of human SENP6 protease inhibitors; shares compounds with SENP7 block; hit rate 58% among 6,200; AID 488915; inhibition, % at 12.5 µM; recombinant SENP6, Z-RLRGG-aminoluciferin luminescence
# SENP7 conf: human SENP7 inhibition, confirmed. shares compounds with SENP7 block. recombinant SENP7, Z-RLRGG-aminoluciferin luminescence, 40 min. inhibition, % at 12.5 µM. hit rate 69% among 6,200. AID 488917
# Casp3 SENP sel: selectivity test for SENP inhibitors: human caspase-3 inhibition | shares compounds with SENP7 block | purified caspase-3, Z-DEVD-aminoluciferin luminescence, 60 min | inhibition, % at 12.5 µM | hit rate 60% among 6,200 | AID 488918;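 active means mean inhibition above about 50%, limit read from the data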
# Luc interf: counter-screen for SENP inhibitors: luminescence interference. shares compounds with SENP7 block. Pre-incubated SENP8/Z-RLRGG-aminoluciferin, luciferase luminescence interference. inhibition, % at 12.5 µM. hit rate 39% among 6,200. AID 488919;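 active means mean inhibition above about 50% when retested at one dose, limit read from the data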
# A number is an active result; n = inactive; x = no result shown.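 How the source made its calls, unless noted: active means mean inhibition above about 50% in the one-dose retest (limit read from the data); inactive means the rest.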
SMILES,AHR activator,SENP6 block,SENP8 block-1,EBI2 block,SENP7 block,SENP8 block-2,SENP8 conf,SENP6 confirm,SENP7 conf,Casp3 SENP sel,Luc interf
Nc1cccnc1Sc1ccc(Cl)cc1,n,55,n,n,n,n,n,n,n,n,n
Cc1ccc(C(=O)N(C)CC(=O)Nc2cccc(C)c2C)o1,n,n,n,n,n,n,x,x,x,x,x
CCC(=O)Oc1ccc(C(=O)Nc2ccc3c(c2)OCO3)cc1,n,64,n,n,73,n,n,56,62,71,n
COc1ccccc1Nc1nc(-c2sc(NC(=O)c3ccccc3)nc2C)cs1,n,n,n,n,n,n,x,x,x,x,x
CCOC(=O)c1c(N)n(CCOC(=O)c2cccs2)c2nc3ccccc3nc12,n,84.3,n,n,n,n,n,n,n,n,n
COC(=O)c1sc2nc3c(cc2c1N)CCCC3,n,n,57,n,75,n,n,72,91,76,51
CCCOC(=O)c1ccc(Oc2coc3c(CN(CC)CC)c(O)ccc3c2=O)cc1,n,n,n,n,n,n,x,x,x,x,x
Cc1[nH]c2ccccc2c1N=Nc1c(C)n(C)n(-c2ccccc2)c1=O,n,n,n,n,n,n,x,x,x,x,x
CCCNC(=O)c1cc(C2CCCCN2C(=O)c2cccs2)on1 (configuration not stated),x,x,x,n,x,n,x,x,x,x,x
CC(=O)c1cccc(NC(=O)c2ccc3c(c2)OCO3)c1,n,n,n,n,n,n,x,x,x,x,x
COc1ccc(OCCNC(=O)C2(C)CCN2Cc2ccc3ccccc3c2)cc1 (configuration not stated),x,x,x,n,x,n,x,x,x,x,x
CN1C(=O)CC(Nc2cccc3cccc(N)c23)C1=O (configuration not stated),n,n,n,n,61,n,n,n,n,n,n
CCN1CCN(Cc2ccc(NC(=O)c3cc(NC(=O)c4cc5cccc(OC)c5o4)cc(OC)c3)cc2C(F)(F)F)CC1,n,n,n,n,n,n,x,x,x,x,x
C1CCN(c2nc3nonc3nc2N2CCCCC2)CC1,n,n,n,n,n,n,x,x,x,x,x
CN(C)c1ccc(NC(=O)c2sc(SCC(=O)Nc3ccc(Br)cc3)nc2N)cc1,n,n,n,n,n,n,x,x,x,x,x
CC(C)Cc1csc(NC(=O)c2ccc(Cl)cc2)c1C(=O)O,n,94,91,n,n,n,95,97,99,87,76
Cc1cccc(/C=C/C(=O)c2ccc(NC3=NCCCS3)cc2)c1,n,92.9,70.9,n,88.0,n,81.0,67.6,n,n,89.7
Cc1cccc(/C=C2\CCC(=C3SCCCS3)C2=O)c1,n,91,93,n,92,n,n,n,n,n,n
CCN(CC)c1nc2c3c(nc4c(c3c1C#N)CC(=O)N4c1ccc(Cl)cc1)NC(C)=N2,n,n,n,n,n,n,x,x,x,x,x
Cc1ccc(Nc2nc3nonc3[nH]c2=O)cc1C,n,70.4,n,n,n,n,65.3,62.3,80.4,64.2,71.7
COc1ncccc1-c1nnn(-c2ccc(F)cc2)n1,n,73,67,n,70,n,71,75,93,81,69
COc1ccc([C@H]2C[C@@H](n3cc(C4CC4)nn3)[C@H](O)CN2CC2CCCCC2)cc1,x,x,x,n,x,n,x,x,x,x,x
COc1ccc(C2NN=C(c3ccc(C)cc3)S2)cc1 (configuration not stated),n,x,x,n,x,n,x,x,x,x,x
O=C(O)Cn1c(O)c(C2=c3ccccc3=NC2=O)sc1=O,n,n,n,n,n,n,x,x,x,x,x
O=C(NNC(=S)NC(=O)c1ccc(Br)cc1)c1ccc([N+](=O)[O-])cc1,n,n,n,n,n,n,x,x,x,x,x
SMILES,AHR activator,SENP6 block,SENP8 block-1,EBI2 block,SENP7 block,SENP8 block-2,SENP8 conf,SENP6 confirm,SENP7 conf,Casp3 SENP sel,Luc interf
OC(c1ccc(OCc2ccccc2)cc1)c1nnc(-c2ccccc2)o1 (configuration not stated),n,50,n,n,n,n,n,n,56,n,n
O=C(N/N=C/c1ccc2c(c1)OCO2)c1cccs1,97,76,84,n,89,n,92,93,100,94,90
Cc1ccc(Nc2nc(-c3cccs3)cs2)nc1,n,93,91,n,n,n,n,98,102,85,68
CC(=O)NN1C(=O)/C(=C\c2ccc(C)cc2)SC1=S,n,n,n,n,n,n,x,x,x,x,x
CC1=NN(c2ccc([N+](=O)[O-])cc2)C(=O)/C1=C\N(C)C,n,97,93,n,95,43,96,95,102,98,96
O=C(Nc1nc2c(s1)CCCC2)c1ccc(Br)o1,n,91.2,85.7,n,87.7,n,90.4,90.6,99.1,90.9,87.2
CC[C@]12c3[nH]c4cc(CCC(=O)N(C)C)ccc4c3CCN1C(=O)[C@@H](CC(=O)NC(C)(C)C)C[C@@H]2C(=O)N1CCN(C(=O)c2ccco2)CC1,x,x,x,n,n,n,x,x,x,x,x
COCOc1ccc(/C=C2/Oc3cc(OCOC)cc(OCOC)c3C2=O)c(OCOC)c1,n,n,n,n,n,n,x,x,x,x,x
Cc1ccc(NC(=O)CNC(=O)c2ccc(OC(F)F)cc2)cc1S(=O)(=O)N1CCCCCC1,x,x,x,n,x,n,x,x,x,x,x
Cc1ccc(-c2csc(NC(=O)/C=C/c3ccco3)c2C(=O)O)cc1,n,86,89,n,72,n,68,97,101,96,67
COc1cccc2sc(Nc3nc(-c4ccccn4)cs3)nc12,n,64.7,n,85.9,n,n,n,55.5,85.1,n,n
COc1cc(/C=C2\SC(=S)N(Nc3ccccc3)C2=O)ccc1O,n,93.0,89.1,n,71.9,52.2,95.3,95.7,100.1,78.0,94.4
CCOc1ccc(C(=O)COC(=O)c2cc(=O)[nH]c3ccccc23)cc1,n,n,n,n,53,n,n,n,n,n,n
CC(=O)Nc1c(-c2ccccc2)nc2cc(C)ccn12,n,n,n,n,n,n,x,x,x,x,x
Cc1ccc(NC(=O)CN2C(=O)NC3(CCCC3)C2=O)c(Cl)c1,n,n,n,n,n,n,x,x,x,x,x
Cc1cccc(NC(=O)Nc2cc(C)on2)c1,n,n,n,n,n,n,x,x,x,x,x
CCc1ccc(C(=O)Cn2ccsc2=N)cc1,n,79,75,n,81,n,58,54,84,66,74
c1ccc2c(c1)CCN(c1nc3cc4c(cc3s1)OCCO4)C2,n,97,96,n,99,n,98,99,102,97,83
